Data as given in the OligoGym collection.

Target: KRI1
Assay: pooled miR-30 sensor sort-seq; sequence = guide strand
Details: shRNA
Also: reference of the scale not given here.

Question: ATGTCCTCGTAGTCCAGCCGGT was tested. Which sensor-assay potency score (higher = more potent) did it give?
Answer: The sensor-assay potency score (higher = more potent) was -1.51.

Question: TTTGTTGAGGATGTAATCCCGC was tested. Which sensor-assay potency score (higher = more potent) did it give?
Answer: The sensor-assay potency score (higher = more potent) was -0.152.

Question: For TTCTTTAGGGAGCACCACCGGT, which sensor-assay potency score (higher = more potent) is on record?
Answer: Its sensor-assay potency score (higher = more potent) is -1.34.

Question: TTACTTTCCGCAGCTTCTCCAG was tested. Which sensor-assay potency score (higher = more potent) did it give?
Answer: Its sensor-assay potency score (higher = more potent) is -1.11.

Question: Which sensor-assay potency score (higher = more potent) does the source give for TTGAGCTCTTCCTGCTTCTTTG here?
Answer: Its sensor-assay potency score (higher = more potent) is -1.32.

Question: How did the sensor-assay potency score (higher = more potent) turn out when TTCCTCCACATAACTTTGCGAC was run?
Answer: Its sensor-assay potency score (higher = more potent) is -0.99.

Question: For TACTTTCCGCAGCTTCTCCAGC, which sensor-assay potency score (higher = more potent) is on record?
Answer: The sensor-assay potency score (higher = more potent) was -0.735.

Question: With TAACCTTCCTCTCGTAGTCCTT as the sequence, how does the sensor-assay potency score (higher = more potent) read?
Answer: The sensor-assay potency score (higher = more potent) was -0.514.

Target: KRT2
Assay: as above
Details: shRNA

Question: TTGGTGTCAGTGACACTCTGAT was tested. Which sensor-assay potency score (higher = more potent) did it give?
Answer: Its sensor-assay potency score (higher = more potent) is -0.228.

Question: TTTGATGAAATGGTGCTGCTTG was tested. Which sensor-assay potency score (higher = more potent) did it give?
Answer: Its sensor-assay potency score (higher = more potent) is 0.566.

Question: TAAACCTCCAACACCACCAGGG was tested. Which sensor-assay potency score (higher = more potent) did it give?
Answer: Its sensor-assay potency score (higher = more potent) is 0.275.

Question: How did the sensor-assay potency score (higher = more potent) turn out when TACACTGCTTCTTCACATGTGC was run?
Answer: Its sensor-assay potency score (higher = more potent) is 0.0185.

Question: Which sensor-assay potency score (higher = more potent) does the source give for TTCTGCAGTGAGCCCATCCAGA here?
Answer: The sensor-assay potency score (higher = more potent) was -1.13.

Question: How did the sensor-assay potency score (higher = more potent) turn out when TTGCACATTCTTACACTGCTTC was run?
Answer: The sensor-assay potency score (higher = more potent) was 0.204.

Question: For TTTCAGAAACTCAATTTCCTGG, which sensor-assay potency score (higher = more potent) is on record?
Answer: The sensor-assay potency score (higher = more potent) was -0.272.

Question: TATCTTGATCTCTTTCAGGCTG was tested. Which sensor-assay potency score (higher = more potent) did it give?
Answer: The sensor-assay potency score (higher = more potent) was 0.155.

Question: With TTGGACTGCAACTCCACCTTTA as the sequence, how does the sensor-assay potency score (higher = more potent) read?
Answer: The sensor-assay potency score (higher = more potent) was -0.149.

Question: With TTCACATTCTGGATCTCTGGGT as the sequence, how does the sensor-assay potency score (higher = more potent) read?
Answer: The sensor-assay potency score (higher = more potent) was 0.038.

Question: Which sensor-assay potency score (higher = more potent) does the source give for TTGATCTCCGGCTTCCACCAGA here?
Answer: The sensor-assay potency score (higher = more potent) was -0.146.

Question: With TTTTGATCTGCTCACGCTCTTG as the sequence, how does the sensor-assay potency score (higher = more potent) read?
Answer: The sensor-assay potency score (higher = more potent) was -1.42.

Target: KRT33B
Assay: as above
Details: shRNA

Question: Which sensor-assay potency score (higher = more potent) does the source give for TTGTCGATCTGCACCACCAGCC here?
Answer: Its sensor-assay potency score (higher = more potent) is -0.512.

Question: TTCTGAAGTCATCTGCAGCCAG was tested. Which sensor-assay potency score (higher = more potent) did it give?
Answer: Its sensor-assay potency score (higher = more potent) is -0.402.

Question: With TAGGACTGCAGCTGCTCCGAGC as the sequence, how does the sensor-assay potency score (higher = more potent) read?
Answer: Its sensor-assay potency score (higher = more potent) is -1.39.

Question: How did the sensor-assay potency score (higher = more potent) turn out when TTGTCAGAGAGGCAGAACTGGC was run?
Answer: Its sensor-assay potency score (higher = more potent) is -1.76.

Question: How did the sensor-assay potency score (higher = more potent) turn out when ATACTGATTCCTGGTCTCGTTC was run?
Answer: Its sensor-assay potency score (higher = more potent) is -1.38.

Question: Which sensor-assay potency score (higher = more potent) does the source give for TTTTCACATGCATTGGTGGTGG here?
Answer: The sensor-assay potency score (higher = more potent) was 0.0181.

Question: How did the sensor-assay potency score (higher = more potent) turn out when TTTCCAGAGAGTATCGCAGGTT was run?
Answer: Its sensor-assay potency score (higher = more potent) is 0.0223.

Question: For TCCGTCTGGTACTTGGTTCTGA, which sensor-assay potency score (higher = more potent) is on record?
Answer: The sensor-assay potency score (higher = more potent) was -0.6.

Question: For TGGTTCTGAAGTCATCTGCAGC, which sensor-assay potency score (higher = more potent) is on record?
Answer: The sensor-assay potency score (higher = more potent) was -1.53.

Question: For ATTGTCGATCTGCACCACCAGC, which sensor-assay potency score (higher = more potent) is on record?
Answer: Its sensor-assay potency score (higher = more potent) is -1.36.

Question: With TTTTCCAGAGAGTATCGCAGGT as the sequence, how does the sensor-assay potency score (higher = more potent) read?
Answer: Its sensor-assay potency score (higher = more potent) is 0.0207.

Question: For TTGGTTCTGAAGTCATCTGCAG, which sensor-assay potency score (higher = more potent) is on record?
Answer: The sensor-assay potency score (higher = more potent) was 0.243.

Question: How did the sensor-assay potency score (higher = more potent) turn out when TTCTCAGACTTGCTGCACAGGA was run?
Answer: Its sensor-assay potency score (higher = more potent) is -1.16.

Question: Which sensor-assay potency score (higher = more potent) does the source give for TCGATCTGCACCACCAGCCTGG here?
Answer: The sensor-assay potency score (higher = more potent) was -0.584.

Target: KRT75
Assay: as above
Details: shRNA

Question: TTGACTCCAAACCTGTTGCTGG was tested. Which sensor-assay potency score (higher = more potent) did it give?
Answer: Its sensor-assay potency score (higher = more potent) is -0.175.

Question: With TTCCACAACATCCTGCATGTTC as the sequence, how does the sensor-assay potency score (higher = more potent) read?
Answer: The sensor-assay potency score (higher = more potent) was 0.126.

Question: With TTCATCTTCGTACCTGACTTTG as the sequence, how does the sensor-assay potency score (higher = more potent) read?
Answer: The sensor-assay potency score (higher = more potent) was -1.

Question: Which sensor-assay potency score (higher = more potent) does the source give for TTAATTTCATCTTCGTACCTGA here?
Answer: Its sensor-assay potency score (higher = more potent) is 0.609.

Question: Which sensor-assay potency score (higher = more potent) does the source give for TTGTGCTTTGACCTCGGCGATG here?
Answer: The sensor-assay potency score (higher = more potent) was -1.35.

Question: Which sensor-assay potency score (higher = more potent) does the source give for TTCACATGTGTAACAGACGGGT here?
Answer: Its sensor-assay potency score (higher = more potent) is -0.549.
